Screen size: about 52,000 compounds; about 4,300 (8.3%) were called active. The list comes from a sample in which actives are over-represented; it also holds similar structures and randomly drawn compounds. Values without a mark were called inactive. Rule as the data show it: active = survival mostly below about 52% (no sharp cut-off); inactive = mostly above about 56%.

In the assay the test system is DeltatarO mutant. Description: growth inhibition of S. aureus wild type versus tarO mutant, primary screen, teichoic acid synthesis inhibitors, RN4220, OD600 (AID 463173). As to conditions: OD600, 18 h, stronger effect = lower value, screened at 18.75 µg/mL (by protocol).
In the case of `Cc1ccc2[nH]c(=O)c(CN(CC3COCCO3)C(=O)Nc3ccccc3F)cc2c1` (configuration not stated), the survival was 96%.
To `CCCCOc1ccc(C2c3c(oc4ccccc4c3=O)C(=O)N2c2nc(C)c(C(=O)OCC)s2)cc1OC` (configuration not stated) belongs 55%; to `COc1ccc(-c2nc(-c3ccccc3)c(-c3ccccc3)[nH]2)cc1Br`, 59%.
Take `Cc1cccc(-c2noc(-c3ccc(N4CCCC4)c([N+](=O)[O-])c3)n2)c1`: the survival was 82%.
In the case of `COc1ccc(CNC(=O)Cc2coc3ccc(C)cc23)cc1`, the survival was 108%.
With `COc1cc(-c2nnc(SCC(=O)N3CCCc4ccccc43)o2)cc(OC)c1OC`, the survival is 66%.
To `Cc1ccc(-c2cn3c(n2)sc2cc(C(=O)NC4CCCCCC4)ccc23)cc1` belongs 94%.
To `Cc1ncc(COC(=O)C(C)C)c2cc(C(=O)Nc3ccccc3C(F)(F)F)c(=O)oc12` belongs 134%; to `CCn1c(C(=O)Nc2ccc(C)cc2C)cc2sc(Cl)cc21`, 58%; to `CCN(CC)c1ccc(NC(=O)CCS(=O)(=O)c2cccc3nsnc23)c(C)c1`, 44% (active).
To `Cc1cc(=O)oc2ccccc12` belongs 83%.
As to `COc1ccccc1CNC(=O)Cn1ncc2c(=O)oc3ccc(C)cc3c21`, the survival is 78%.
In the case of `COc1ccc2c(Sc3ccccc3)c(C(=O)N3CCC(C)CC3)[nH]c2c1` it was 69%; in that of `COC(=O)c1ccc(NC(=O)CC2C(=O)N(c3cccc(OC)c3)C(=O)N2C(C)C)cc1` (configuration not stated), 88%.
On to `CC(C)(C)c1ccc(C(=O)N2CCC(c3nc4ccccc4o3)CC2)cc1`, for which the survival is 86%.
To `Cc1cc(F)ccc1NC(=O)C1CCN(C(=O)c2cnn(-c3ccccc3)c2-n2cccc2)CC1` belongs 80%; to `Cc1ccc2oc(-c3ccc(C)c(NC(=O)/C=C/c4ccco4)c3)nc2c1`, 58%.
To `CCCN1CC=C2C(C1)C(c1ccc(C(=O)OC)cc1)C(C#N)=C(N)C2(C#N)C#N` (configuration not stated) belongs 51% (active); to `O=C(c1cc2c(Cl)nc3ccccc3c2s1)N1CCCCC1`, 46% (active); to `Cc1oc2ncnc(N3CCOCC3)c2c1C(=O)NCc1ccc(Cl)cc1`, 94%.
To `O=C(CCSCc1ccc(Cl)cc1)NCCc1ccccc1` belongs -5% (active).
In the case of `CCCCN1CC(c2nc3ccccc3n2CCCCOc2cc(C)ccc2C)CC1=O` (configuration not stated), the survival is 15% (active).
To `CCC(=O)OC1CSc2nc3ccccc3n2C1` (configuration not stated) belongs 76%; to `CCN(c1cccc(C)c1)S(=O)(=O)c1nnc(NC(=O)C2CCCCC2)s1`, 71%; to `COc1cccc(CNC(=O)Cn2c(=O)n3nc(-c4cccc(F)c4)nc3c3ccccc32)c1`, 77%.
To `COc1ccc(C(=O)Nc2nc3c(s2)CCc2cc(OC)ccc2-3)cc1` belongs 35% (active); to `COc1cc(C(=O)N2CCC(c3nc4ccccc4s3)CC2)cc(OC)c1OC`, 74%.
`O=C(Cn1c(=O)c(CNc2ccccc2)cc2cc3c(cc21)OCCO3)Nc1ccccc1Cl`: the survival was 131%.
In the case of `O=c1c2nncn2ccn1-c1ccc(F)c(F)c1`, the survival was 90%.
To `CCOc1ccccc1NC(=O)Cn1c(=O)n(C(C)C)c(=O)c2oc3ccccc3c21` belongs 109%; to `Cc1ccc(-c2nc(CS(=O)(=O)CC(=O)NC(C)CCc3ccccc3)c(C)o2)cc1` (configuration not stated), 63%; to `COc1ccc(NCc2cccn2-c2nnc(N3CCC(C)CC3)s2)c(OC)c1`, 73%.

The record behind these values is PubChem BioAssay AID463173 (ICCB-Longwood Screening Facility, Harvard Medical School, 2010).
